Screening data deposited in PubChem BioAssay by National Center for Advancing Translational Sciences (NCATS).
The list is not random: actives were taken first. Their share in the collection is about 2.9%.
mIDH1 inhibitor: human IDH1 R132H inhibition. 390,000 tested, 0.093% active. O75874. AID 602179. Potency, µM (top dose mostly 76.6 µM), for inactives: at the top dose activity change, negative = inhibition, actives largely listed as inhibitors. IDH1-R132H enzyme, NADPH consumption, diaphorase/resazurin fluorescence; further: potency means the concentration at half of the fitted maximal effect; on the % scale 0 is the no-effect control and ±100 the full control effect; nearly all actives have a fitted effect of over 65% in size
Target sequence (O75874 whole entry R132H, stated change not applied): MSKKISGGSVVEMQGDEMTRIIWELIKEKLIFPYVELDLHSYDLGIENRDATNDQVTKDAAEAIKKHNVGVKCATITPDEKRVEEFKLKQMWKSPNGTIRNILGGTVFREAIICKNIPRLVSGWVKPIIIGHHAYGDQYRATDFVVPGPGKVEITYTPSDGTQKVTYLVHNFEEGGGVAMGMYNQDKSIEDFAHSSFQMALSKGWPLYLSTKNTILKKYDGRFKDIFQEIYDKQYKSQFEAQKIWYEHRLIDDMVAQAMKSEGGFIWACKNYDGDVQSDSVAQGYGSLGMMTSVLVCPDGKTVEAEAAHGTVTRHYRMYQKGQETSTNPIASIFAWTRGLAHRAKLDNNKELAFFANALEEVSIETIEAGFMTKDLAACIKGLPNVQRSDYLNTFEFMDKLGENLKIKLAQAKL
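IDH1-R132H (0.5 ug/mL dispensed) in pH 7.5 Tris buffer was preincubated 30 min with compound, then given a substrate mix of 0.016 mM NADPH and 2 mM alpha-KG for 80 min at room temperature; remaining NADPH was read by diaphorase/resazurin fluorescence.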
DRD3 antagonist: antagonists of human D3 dopamine receptor. D3R cells, DiscoveRx beta-arrestin luminescence, antagonist mode; hits give low values. 360,000 tested, 2.5% active. max response, negative = inhibition, %. AID 652054; in the data active means max response below about -50%; inconclusive means no clear call, values can overlap the other calls; further: on the % scale 0 is the no-effect control and ±100 the full control effect
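Cells expressing the human receptor were seeded at 1500 cells/well, incubated overnight at 37 degrees C in 5% CO2, then exposed to library compounds with dopamine controls for 90 minutes at 37 degrees C before luminescent detection.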
Integrin act MD: activators of alpha7 integrin expression for muscular dystrophy; alpha7betagal myoblasts, beta-gal FDG fluorescence, 48 h; AID 624291; Potency, µM (top dose mostly 38.3 µM), inactives show at the highest dose activation, most hits filed as activators; 350,000 tested, 0.064% active;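 further: potency means the concentration at half of the fitted maximal effect; 100% = response of the positive control SU9516; nearly all actives have a fitted effect of over 60% in size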
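alpha7betagal+/- myoblasts (passage 13, 250/well) treated 48 h at 37C with compounds at 1:260 dilution of DMSO stock. Lysed, then beta-galactosidase activity read as FDG fluorescence (ex 480/em 540) after 30 min, with pre-read for autofluorescence.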
DRD3 agonist: agonists of human D3 dopamine receptor; D3R DiscoveRx beta-arrestin cells, luminescence, 90 min; max activation, %; 410,000 tested, 0.58% active; AID 652048; in the data active means max activation above about 30%; further: 0% is about no effect
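Cells at 1500/well, incubated overnight, then treated with pinned compounds (dopamine as control) for 90 min at 37 degrees C. DiscoveRx reagent added for 30 - 60 minutes at room temperature; luminescence read.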
B2AR arrestin: recruits beta-arrestin to the human beta2-adrenergic receptor; P07550; beta-arrestin recruitment to beta2AR, cell-based reporter; Potency, µM (top dose mostly 46.1 µM), for the others: at the top dose activation, most hits filed as activators; 330,000 tested, 0.02% active;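 further: potency means the concentration at half of the fitted maximal effect; 0% = DMSO controls and full agonism = EC100 isoproterenol or metaproterenol; nearly all actives have a fitted effect of over 65% in size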
Resorufin autofl: autofluorescence interference, mutant IDH1 hit counter-screen; 750 tested, under 10 active; Resorufin detection reagent fluorescence interference, cell-free; shares compounds with mIDH1 inhibitor; inhibition of signal, % at 51.2 µM;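 further: 0% = wells with normal resorufin and full inhibition = wells lacking resorufin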
IDH1 WT: wild-type IDH1 (human) inhibition counterscreen; shares compounds with mIDH1 inhibitor; WT IDH1 enzyme, NADPH diaphorase/resazurin fluorescence; Potency, µM (titrated, usually from 115 µM), inactives show top-dose activity change, negative = inhibition, actives largely listed as inhibitors; 750 tested, 9% active; AID 623995;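 further: potency means the concentration at half of the fitted maximal effect; 0% = full WT IDH1 enzyme control and full inhibition = no enzyme wells; nearly all actives have a fitted effect of over 55% in size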
Target sequence (O75874 whole entry, looked up): as the sequence (O75874 whole entry R132H, stated change not applied) above, with H132R counted along it
mIDH1 confirm: confirmation of human mutant IDH1 inhibitors. shares compounds with mIDH1 inhibitor. IDH1 R132H enzyme, NADPH diaphorase/resazurin fluorescence. Potency, µM (highest dose often 76.6 µM), for inactives: at the top dose activity change, negative = inhibition, hits mostly inhibitors. 750 tested, 83% active. AID 624002; further: potency means the concentration at half of the fitted maximal effect; nearly all actives have a fitted effect of over 50% in size
Numbers without * were called inactive; ? = inconclusive; / = no result given; [ ] = remark or other dose. Unless noted, the call rests on the fitted dose curve; in most records, active means well fitted curve in the direction sought with a large enough effect; inconclusive means small, poorly fitted or top-dose-only effect, or another doubt; inactive means no such curve, though single readings can be large; an effect the other way counts as inactive or inconclusive.

SMILES | mIDH1 inhibitor | DRD3 antagonist | Integrin act MD | DRD3 agonist | B2AR arrestin | Resorufin autofl | IDH1 WT | mIDH1 confirm
Cc1cc(C(C)(C)C)oc1C(=O)N1CCN(C(=O)c2oc(C(C)(C)C)cc2C)CC1 | 40µM* | 28 | -20% | 3 | -1% | -13 | ? | 14µM*
CC(C)(C)c1ccc(S(=O)(=O)Nc2ccc(Cc3ccncc3)cc2)cc1 | ? | 1 | ? | -6 | 0% | -1 | -6% | 20µM*
C#CC1(O)CC[C@H]2[C@@H]3CCC4=CCCC[C@@H]4[C@H]3CC[C@@]21C (some centres not stated) | / | / | / | 5 | / | / | / | /
CCc1ccc(C2c3c(-c4ccccc4O)n[nH]c3C(=O)N2Cc2ccncc2)cc1 (configuration not stated) | 35µM* | / | / | -13 | / | -3 | 0% | 28µM*
O=c1ccn([C@@H]2O[C@H](CNS(=O)(=O)C3CC3)[C@@H](O)[C@H]2O)c(=O)[nH]1 | 9% | 0 | 23% | -2 | / | / | / | /
Cc1ccc(C2c3c(-c4cc(C)ccc4O)n[nH]c3C(=O)N2Cc2ccco2)cc1 (configuration not stated) | 35µM* | / | / | 12 | / | -4 | -4% | 45µM*
CCCCN(C)C(=O)c1ccc2c(c1)N(Cc1ccc(F)cc1)C(=O)c1ccccc1S2(=O)=O | / | / | / | -10 | / | / | / | /
CCCCN1CCCC1C(=O)Nc1c(C)cc(C)cc1C (configuration not stated) | / | / | / | -13 | / | / | / | /
Cc1ccc(-n2ncc(C(=O)NCc3ccccc3C)c2-n2cccc2)cc1 | 14% | / | / | -10 | / | / | / | /
COCCNc1nc(SC)nc2sc3c(c12)CCN(C)C3 | -9% | -9 | -34% | -9 | 0% | / | / | /
CCOc1ccc2c(c1)C(NC(C)=O)C(=O)N2CCN1CCOCC1 (configuration not stated) | 29µM* | -1 | -7% | -6 | -1% | 3 | 79µM* | 25µM*
CCCCCCCn1c(=O)c(C(=O)OC)c(N)c2ccccc21 | 5% | 14 | -38% | 26 | 0% | / | / | /
Cc1cc(C)c(OCC(=O)OCC(=O)N(C)C2CCS(=O)(=O)C2)c(C)c1 (configuration not stated) | 7% | -15 | 4% | 0 | 0% | / | / | /
COc1cc2c(c3oc(-c4ccccc4)cc(=O)c13)C=CC(C)(C)O2 | 40µM* | 37 | -30% | 19 | 0% | -11 | 28µM* | 22µM*
COCCNC(=O)CSc1nc2cc3c(cc2c(=O)n1CCCC(=O)NCc1ccc2c(c1)OCO2)OCO3 | 8% | / | / | 8 | / | / | / | /
CCc1ccc(N(C(=O)c2ccco2)C(C(=O)NC2CCCC2)c2ccco2)cc1 (configuration not stated) | ? | ? | -18% | -3 | / | -7 | -7% | 40µM*
COc1ccc(N2CCN(C(c3ccccc3)c3nnc(-c4ccccc4Cl)o3)CC2)cc1 (configuration not stated) | 0% | / | / | -15 | / | / | / | /
O=C1CCSC2(C(=O)N(Cc3ccc(F)cc3)c3ccccc32)N1c1cccc(F)c1 (configuration not stated) | 28µM* | / | / | 3 | / | -1 | -17% | ?
Cc1ccsc1/C=C1/C(=O)NN(c2ccccc2)C1=O | 21% | ? | -7% | -8 | 0% | / | / | /
CCN(CC)c1sc(S(=O)(=O)c2ccccc2)nc1S(=O)(=O)c1ccc(C)cc1 | -6% | / | / | 1 | / | / | / | /
Brc1ccc2c(c1)C(c1cccs1)=NNC(c1cccnc1)=N2 | 29µM* | 24 | 21% | -5 | 0% | -10 | -4% | 22µM*
Cc1c(C#N)c(N)nc2c3c(sc12)NC(=O)CC3c1ccc(Cl)cc1 (configuration not stated) | 29µM* | 2 | 32% | 3 | -1% | 3 | 9% | 16µM*
CCCc1cc(N2CCN(C(=O)c3ccco3)CC2)n2c(nc3ccccc32)c1C#N | ? | 20 | 1% | -1 | 0% | -4 | ? | 40µM*
COc1ccc(C2C(C#N)=C3NC(=O)c4c(sc5c4CCCCC5)N3C3=C2C(=O)CC(C)(C)C3)cc1 (configuration not stated) | ? | -87* | -47% | -12 | -1% | 5 | 1% | -20%
O=C(CN1CCN(c2ccccn2)CC1)Nc1ccc(F)c(F)c1 | -19% | 18 | 14% | 22 | 0% | / | / | /
SMILES | mIDH1 inhibitor | DRD3 antagonist | Integrin act MD | DRD3 agonist | B2AR arrestin | Resorufin autofl | IDH1 WT | mIDH1 confirm
Cn1cc(S(=O)(=O)c2cccc(Cl)c2)c(=O)c2cc(F)c(N3CCCCC3)cc21 | ? | / | / | 5 | / | 3 | 3% | 13µM*
CCOC(=O)C(NC(=O)NCc1ccccc1)(OCC)C(F)(F)F (configuration not stated) | 1% | 0 | -16% | -2 | -1% | / | / | /
Cc1cccc(N2C(=O)CCSC23C(=O)N(Cc2ccc(F)cc2)c2ccccc23)c1 (configuration not stated) | ? | / | / | -11 | / | -2 | -17% | 20µM*
CCCCCCSc1cc(-c2nc3cc(C)ccn3c2NC2CCCCC2)ccc1OC | -7% | 0 | 2% | 12 | 0% | / | / | /
Cc1cc(C)c(O)c(-c2n[nH]c3c2C(c2cccc(O)c2)N(Cc2ccco2)C3=O)c1 (configuration not stated) | 16µM* | 9 | 1% | -6 | -1% | -8 | 50µM* | 22µM*
Cc1ccc(NC(=O)c2oc3ccccc3c2NC(=O)Cc2ccccc2)cc1 | -3% | / | / | 2 | / | / | / | /
c1ccc(Cn2c(CNc3nc4ccccc4n3CCN3CCCCC3)nc3ccccc32)cc1 | 2% | ? | 0% | -18 | 0% | / | / | /
NNC(=O)CN1C(c2ccc(Cl)cc2)=Nc2ccc(Br)cc2C1c1ccccc1 (configuration not stated) | ? | -59* | 23% | -9 | 0% | -13 | ? | -13%
CCOc1ccc(C2c3c(-c4ccccc4O)n[nH]c3C(=O)N2Cc2cccnc2)cc1OC (configuration not stated) | ? | / | / | -2 | / | 1 | -12% | 32µM*
COc1ccc(OC)c2sc(N(Cc3cccnc3)C(=O)c3ccco3)nc12 | 0% | / | / | 8 | / | / | / | /
COc1cc(OC)c(NC(=O)c2cnn(-c3ccccc3)c2-n2cccc2)cc1Cl | 40µM* | / | / | -8 | / | -8 | -2% | 7.1µM*
